This is an account of results in PubChem BioAssay (NCATS).

Assay [1] deals with Glucocorticoid receptor (Homo sapiens) (UniProt P04150). Description: GR-GFP Redistribution (AID 450;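 active = compounds whose dose series gives a full or clear partial fitted curve of increased nuclear translocation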; also: potency is read from the fitted curve at half-maximal effect). The following applies: U2OS GR-GFP nuclear translocation, laser cytometry, 2 h.
Assay [2] in a line: qHTS Assay for Lipid Storage Modulators (AID 1519; calls by dose curve). The following applies: Drosophila S3 cells, BODIPY lipid droplet/cell ratio, laser cytometry, cells loaded with oleic acid; for activity change, negative = inhibition: at 57.5 µM (top of the series). An outline of the steps: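 Cells seeded at 5,000 per well were treated with compounds over a concentration series and loaded with oleic acid (400 uM, as added). Lipid droplet fluorescence (488 nm excitation, 500-530 nm channel) was read by laser-scanning cytometry and normalized to 20 uM Triacsin C.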
On the technique in general: Quantitative high-throughput screening tests each substance at several concentrations.

In assay [3] the target is DNA dC->dU-editing enzyme APOBEC-3G (Homo sapiens) (UniProt Q9HC16). Put plainly: qHTS for inhibitors of Vif-A3G interactions: Validation (AID 588379). Also: 0% is about no effect. An outline of the steps:
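Yellow fluorescence (Ex 488, Em 500-530) of Vif-coexpressing HeLa A3G-eYFP cells, scanned by Acumen cytometer, reports blocked A3G degradation. Cells plated at 700/well overnight at 37 deg C before compound addition, then a further overnight compound incubation at 37 deg C.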

For assay [4], the system named is Zika virus NS2B-NS3 protease. Description: Primary screen GU AMC qHTS for Zika virus inhibitors (AID 1347154).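 Also: 0% = no-inhibitor control and -100% = no-enzyme control; nearly all actives have a fitted effect of over 70% in size.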 An outline of the steps:
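Fluorogenic AMC-substrate cleavage by noncovalent NS2B-NS3 protease complex (25 nM, pH 8.0 Tris buffer with Tween 20) followed for 15 minutes at room temperature (~20% conversion). Percent inhibition from ex340/em450 signal change, fitted by 4-parameter Hill equation.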

The nature of assay [5]: Primary qHTS for small molecule stabilizers of the endoplasmic reticulum resident proteome: Secreted ER Calcium Modulated Protein (SERCaMP) assay (AID 1508630). Also: % is scaled to controls: 0 for no effect and ±100 for the full control effect. An outline of the steps: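 The SH-SY5Y reporter protocol was run at 3 concentrations up to 38.3 uM (primary) or 11 concentrations (follow-up): 16 h compound, 100 nM thapsigargin for 4 h, then extracellular luciferase luminescence.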

Assay [6] addresses Glucocorticoid receptor (Homo sapiens) (UniProt P04150). Put plainly: GR-EFC Redistribution (AID 451; calls by dose curve; also: potency is read from the fitted curve at half-maximal effect). The following applies: CHO-K1 GR-EFC translocation, beta-gal luminescence, 2 h. An outline of the steps:
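Translocation of GR-ED fusion to nuclear EA restores b-gal, read by luminescence after 1 h room-temperature detection. Engineered CHO-K1 biosensor cells, 1,000/well, exposed 2 h at 37 C to titrations up to 46 uM final.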

The target in assay [7] is Mitogen-activated protein kinase 10 (Mus musculus) (UniProt Q61831). Put plainly: JNK3 AlphaScreen Assay (AID 530; active = well fitted curve in either direction with a large enough effect, not every such curve was filed as active;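 also: kinase came from lysate of stimulated human HepG2 cells; signal reports phosphorylation of biotinylated GST-cJun 1-79 at Ser73 with 10 µM ATP; % is scaled to controls: 0 for no effect and ±100 for the full control effect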). An outline of the steps:
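qHTS titrations with 15 min compound pre-incubation before adding ATP (10 uM final). Read-out: AlphaScreen of Ser73-phosphorylated biotin-GST-cJun using HepG2 lysate JNK3 activated by IL-1β and TNFα.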
(Alpha assays give light when donor and acceptor beads are brought close together.)

Assay [8] deals with Ubiquitin carboxyl-terminal hydrolase 1 (Homo sapiens) (UniProt O94782). Description: Inhibitors of USP1/UAF1: Pilot qHTS (AID 504865).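 Also: rhodamine fluorescence freed from ubiquitin-rhodamine substrate followed over time; top concentration of the series differs between compounds; % is scaled to controls: 0 for no effect and ±100 for the full control effect; nearly all actives have a fitted effect of over 35% in size.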 An outline of the steps:
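USP1/UAF1 complex (1nM) preincubated with compound 15 min at room temperature, then Ub-Rho substrate (150nM final) added. Fluorescence read kinetically at 480/540 nm, 6 reads every 60 seconds. Buffer: 50mM HEPES pH 7.8, 0.5mM EDTA, 0.1 mg/ml BSA, 1mM TCEP, 0.01% Tween-20.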

In assay [9] the target is Cytochrome P450 1A2 (Homo sapiens) (UniProt P05177). Description: p450-cyp1a2 (AID 410; calls by dose curve; also: potency is read from the fitted curve at half-maximal effect;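 as to activity change, negative = inhibition: -100% = full effect of reference inhibitor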). An outline of the steps:
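Luminescent demethylation readout: Luciferin-ME (100uM, equal to Km) turned over by 20nM CYP1A2 for 60 min at room temperature after NADPH regeneration addition, following 10 min compound preincubation. Normalization used 57 uM furafylline as full inhibition.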

In assay [10] the target is 3',5'-cyclic-AMP phosphodiesterase 4B (Homo sapiens) (UniProt Q07343). Put plainly: qHTS Assay for Inhibitors of PDE-IV (AID 607; active = well fitted activation curve with a large enough effect in the main read-out, with a control signal flat, not every such curve was filed as active; also: % of control where 0% means no effect). An outline of the steps:
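Cell-based read-out of cAMP via a modified cyclic nucleotide-gated channel and membrane potential dye (535/590 nm) in HEK293 cells expressing PDE4 endogenously. Compounds tested up to 22.9 uM final; 100 uM RO 20-1724 reference.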

The nature of assay [11]: NFAT Signaling Pathway (AID 444; active = well fitted curve in either direction with a large enough effect, not every such curve was filed as active;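 also: carbachol stimulus at about its EC50 of 1 µM final; % is scaled to controls: 0 for no effect and ±100 for the full control effect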). The following applies: Jurkat NFAT-bla M1, carbachol, beta-lactamase ratio, 5 h; at 38 µM (top of the series). An outline of the steps: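 Read-out: CCF4 FRET ratio (460 nm/530 nm) after 1 h RT dye loading, used for %activity and AC50 from titration series. Cells: Jurkat NFAT-β-lactamase/M1 line, treated with compound plus 1 uM carbachol for 5 h, 37 °C.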

A short description of assay [12]: Stat Signaling Pathway (AID 446; active = well fitted curve in either direction with a large enough effect, not every such curve was filed as active;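 also: ME-180 cervical cancer cells given 40 pM IL-6 alongside compound; SIE-controlled beta-lactamase reporter measured as 460/530 nm FRET emission ratio; % is scaled to controls: 0 for no effect and ±100 for the full control effect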). An outline of the steps: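 FRET read-out (405 nm excitation, 460/530 nm emission) of a beta-lactamase reporter under a STAT-inducible element in ME-180 cervical carcinoma cells. Cells with compound receive 40 pM IL-6 for 5 h. Values are normalised to AC90 stimulation and AC90 JAK-inhibitor controls.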
Assay [13] has as its target Guanine nucleotide-binding protein G(i) subunit alpha-1 (Homo sapiens) (UniProt P63096). Description: qHTS Assay for Inhibitors of RGS12 GoLoco Motif Activity (Green Fluorophore) (AID 879).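 Also: 0% = labeled peptide with Gαi1 and full inhibition = labeled peptide alone without protein; negative values mean loss of peptide binding seen as reduced polarization.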 An outline of the steps: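 A drop in FITC polarization marked displacement of the FITC-tagged RGS12 GoLoco peptide (10 nM) from Gαi1 (50 nM). Compounds were incubated 10 min at room temperature in Tris pH 7.5 buffer containing 150 mM NaCl, 0.1 mM GDP and 0.05% NP40; unlabeled peptide titration served as control.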

For assay [14], the target named is Muscarinic acetylcholine receptor M1 (Rattus norvegicus) (UniProt P08482). Put plainly: qHTS Assay for Antagonists of Acetylcholine Muscarinic M1 Receptor: Measurement of IP-One Response (AID 944). Also: nearly all actives have a fitted effect of over 75% in size. An outline of the steps:
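IP1 accumulation measured via TR-FRET between d2-IP1 and Eu-cryptate anti-IP1 antibody after carbachol (200 nM, EC80) stimulation for 30 min; rat M1-transfected CHO cells received compound 10 min before agonist.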

Assay [15] deals with Pyruvate kinase (Leishmania mexicana) (UniProt Q27686). Description: qHTS Validation Assay for Inhibitors of Leishmania Mexicana Pyruvate Kinase (AID 945).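 Also: 0% = DMSO only neutral control wells.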 An outline of the steps:
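Compounds are tested as eight-point concentration series. Reactions contain 0.2 nM LmPYK E451W, 0.5 mM PEP, 0.1 mM ADP, 7 mM MgCl2 and 50 mM KCl at pH 7.2, run 1 h at room temperature, then read by PKLight luminescence.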

In assay [16] the target is Pyruvate kinase PKM (Homo sapiens) (UniProt P14618). Put plainly: qHTS Assay for Activators of Human Muscle Pyruvate Kinase (AID 954; active = well fitted curve in the direction sought with a large enough effect, not every such curve was filed as active;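 also: 0% = uninhibited enzyme and -100% = no enzyme or full thiadiazolimine inhibition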). An outline of the steps:
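ATP production by PKM2 detected via luciferase luminescence after 1 h room-temperature reaction (0.1 nM enzyme, PEP at Km 0.5 mM, ADP 0.1 mM, pH 7.2 imidazole buffer). Inhibition scaled to no-enzyme control; activation referenced to 0.3 nM enzyme wells.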

For assay [17], the target named is Alpha-galactosidase (Coffea arabica) (UniProt Q42656). Description: Counterscreen for Glucocerebrosidase Inhibitors: qHTS Assay for Coffee Bean alpha-Galactosidase at pH 4.5 (AID 957).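 Also: plate controls were enzyme alone for no effect and no enzyme for full effect.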 An outline of the steps:
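Fluorogenic qHTS at pH 4.5 (citrate buffer with Tween-20): 2 nM enzyme, 80 uM 4-MU-alpha-galactoside substrate, compound titrated 0.7 nM to 77 uM, 20 min room temperature. Glycine/NaOH stop; 4-MU read Ex 365/Em 440; Hill-equation AC50 against no-enzyme and enzyme controls.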
(Counterscreens check selectivity or assay interference.)

The target in assay [18] is Alpha-galactosidase A (Homo sapiens) (UniProt P06280). Description: Counterscreen for Glucocerebrosidase Inhibitors: qHTS Assay for Human alpha-Galactosidase at pH 4.5 (AID 992). Also: 0% is about no effect. An outline of the steps: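 Fluorogenic 1536-well qHTS at pH 4.5 (citrate, Tween-20): 2 nM enzyme, 80 uM 4-MU-alpha-galactoside, 20 min room temperature, NaOH/glycine stop. Titration 0.7 nM to 77 uM, data normalized to no-enzyme and full-activity controls, Hill-fitted AC50.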

The target in assay [19] is alpha-glucosidase (Oryza sativa, rice) (UniProt Q653V4). Description: Counterscreen for Glucocerebrosidase Inhibitors: qHTS Assay for Rice alpha-Glucosidase at pH 5.0 (AID 997).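 Also: 0% = full activity with enzyme and -100% = basal without enzyme.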 An outline of the steps: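 Endpoint fluorogenic assay at pH 5.0: compounds (0.7 nM to 77 uM) titrated against 4 nM rice enzyme and 400 uM 4-MU-alpha-glucoside for 20 min at room temperature; NaOH/glycine stop, read ex 365/em 440 nm, Hill-fitted AC50.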

Assay [20] has as its target Alpha-galactosidase (Coffea arabica) (UniProt Q42656). Put plainly: Counterscreen for Glucocerebrosidase Inhibitors: qHTS Assay for Coffee Bean alpha-Galactosidase at pH 5.9 (AID 998).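 Also: plate controls were uninhibited enzyme for no effect and no-enzyme basal signal for full effect.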 An outline of the steps:
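Fluorogenic 4-MU substrate hydrolysis, 80 uM substrate and 2 nM coffee bean alpha-galactosidase, pH 5.9 citrate buffer, 20 min at room temperature, then NaOH/glycine stop. Titration 0.7 nM–77 uM, normalized to no-enzyme and enzyme controls, AC50 via Hill equation.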

Where [21] appears, read: measured here: cell count channel max response.
Setting [22] is: measured here: lipid channel max response.

Several values for one entry are separate records, joined by “and”; a condition that tells them apart may be missing. Equal values may be shown once. Records with an inconclusive call do not appear. Some compounds were tested as several samples or in several runs, with calls that do not always agree. Activity calls are given as the source filed them. Unless noted, calls follow the shape of the dose curve; as a rule, active = well fitted curve in the direction sought with a large enough effect; inconclusive = small, poorly fitted or top-dose-only effect, or another doubt; inactive = no such curve, though single readings can be large; an effect the other way counts as inactive or inconclusive.

DNA dC->dU-editing enzyme APOBEC-3G (Homo sapiens), sequence (Q9HC16 whole entry, looked up): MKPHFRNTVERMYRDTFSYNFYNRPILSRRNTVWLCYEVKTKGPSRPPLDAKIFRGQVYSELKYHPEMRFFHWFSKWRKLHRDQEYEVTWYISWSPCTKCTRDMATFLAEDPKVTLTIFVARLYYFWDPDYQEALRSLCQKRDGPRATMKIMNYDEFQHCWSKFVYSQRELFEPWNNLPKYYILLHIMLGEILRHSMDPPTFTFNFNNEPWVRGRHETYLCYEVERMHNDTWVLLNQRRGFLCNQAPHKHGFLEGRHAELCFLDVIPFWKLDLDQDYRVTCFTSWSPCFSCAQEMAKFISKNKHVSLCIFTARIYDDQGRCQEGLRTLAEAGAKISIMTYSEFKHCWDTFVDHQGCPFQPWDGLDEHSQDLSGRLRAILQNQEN
Glucocorticoid receptor (Homo sapiens), sequence (P04150 whole entry, looked up, the tested form may be a part): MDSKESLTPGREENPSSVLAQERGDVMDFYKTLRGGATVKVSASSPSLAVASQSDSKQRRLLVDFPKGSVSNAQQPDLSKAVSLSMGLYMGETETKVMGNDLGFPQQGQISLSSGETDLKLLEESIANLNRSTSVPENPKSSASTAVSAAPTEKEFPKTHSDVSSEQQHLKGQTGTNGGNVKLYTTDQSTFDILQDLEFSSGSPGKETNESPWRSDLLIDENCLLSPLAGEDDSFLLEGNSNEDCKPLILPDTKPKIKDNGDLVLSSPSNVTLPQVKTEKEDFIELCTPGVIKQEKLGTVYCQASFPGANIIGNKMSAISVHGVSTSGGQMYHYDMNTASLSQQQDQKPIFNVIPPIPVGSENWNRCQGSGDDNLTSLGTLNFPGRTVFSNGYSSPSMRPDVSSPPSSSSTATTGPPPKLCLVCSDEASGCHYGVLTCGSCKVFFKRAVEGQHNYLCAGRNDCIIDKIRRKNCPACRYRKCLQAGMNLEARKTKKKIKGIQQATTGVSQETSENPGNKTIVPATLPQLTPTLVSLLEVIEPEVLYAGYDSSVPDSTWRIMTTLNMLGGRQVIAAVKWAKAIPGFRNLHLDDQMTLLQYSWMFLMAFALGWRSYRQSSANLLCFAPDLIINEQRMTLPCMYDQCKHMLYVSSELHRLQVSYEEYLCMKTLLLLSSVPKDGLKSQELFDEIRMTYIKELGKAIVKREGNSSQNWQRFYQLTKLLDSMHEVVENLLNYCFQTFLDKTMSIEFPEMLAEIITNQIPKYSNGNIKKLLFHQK
3',5'-cyclic-AMP phosphodiesterase 4B (Homo sapiens), sequence (Q07343 whole entry, looked up): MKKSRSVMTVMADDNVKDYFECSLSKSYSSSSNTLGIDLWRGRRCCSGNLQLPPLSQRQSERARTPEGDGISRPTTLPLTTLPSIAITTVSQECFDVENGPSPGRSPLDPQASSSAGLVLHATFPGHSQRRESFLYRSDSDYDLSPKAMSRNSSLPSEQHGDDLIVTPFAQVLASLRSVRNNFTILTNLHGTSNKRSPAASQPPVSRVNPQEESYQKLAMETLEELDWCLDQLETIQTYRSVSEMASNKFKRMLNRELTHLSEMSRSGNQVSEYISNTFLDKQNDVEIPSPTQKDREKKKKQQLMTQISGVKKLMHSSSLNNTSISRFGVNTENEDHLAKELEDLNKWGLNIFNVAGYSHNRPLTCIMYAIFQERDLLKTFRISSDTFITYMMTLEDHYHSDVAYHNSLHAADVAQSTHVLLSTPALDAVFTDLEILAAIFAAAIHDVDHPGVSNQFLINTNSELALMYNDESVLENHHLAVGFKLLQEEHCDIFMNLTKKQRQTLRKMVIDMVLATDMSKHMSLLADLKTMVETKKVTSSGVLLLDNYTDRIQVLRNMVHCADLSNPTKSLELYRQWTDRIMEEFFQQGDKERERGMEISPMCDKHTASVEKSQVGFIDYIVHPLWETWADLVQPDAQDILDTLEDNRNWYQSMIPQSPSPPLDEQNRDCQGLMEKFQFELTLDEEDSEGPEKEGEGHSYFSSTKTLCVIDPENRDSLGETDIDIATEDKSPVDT
Alpha-galactosidase (Coffea arabica), sequence (Q42656 whole entry, looked up): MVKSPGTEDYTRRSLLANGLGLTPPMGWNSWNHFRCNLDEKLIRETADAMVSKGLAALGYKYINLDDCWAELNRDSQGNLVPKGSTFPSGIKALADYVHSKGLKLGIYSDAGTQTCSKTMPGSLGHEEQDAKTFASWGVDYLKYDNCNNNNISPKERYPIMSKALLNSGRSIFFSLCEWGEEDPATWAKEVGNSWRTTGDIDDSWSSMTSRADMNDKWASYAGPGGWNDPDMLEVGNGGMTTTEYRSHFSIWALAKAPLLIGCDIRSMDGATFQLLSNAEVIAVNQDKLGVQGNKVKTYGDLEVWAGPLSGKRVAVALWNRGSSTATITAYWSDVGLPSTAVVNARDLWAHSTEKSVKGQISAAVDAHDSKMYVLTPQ
Cytochrome P450 1A2 (Homo sapiens), sequence (P05177 whole entry, looked up): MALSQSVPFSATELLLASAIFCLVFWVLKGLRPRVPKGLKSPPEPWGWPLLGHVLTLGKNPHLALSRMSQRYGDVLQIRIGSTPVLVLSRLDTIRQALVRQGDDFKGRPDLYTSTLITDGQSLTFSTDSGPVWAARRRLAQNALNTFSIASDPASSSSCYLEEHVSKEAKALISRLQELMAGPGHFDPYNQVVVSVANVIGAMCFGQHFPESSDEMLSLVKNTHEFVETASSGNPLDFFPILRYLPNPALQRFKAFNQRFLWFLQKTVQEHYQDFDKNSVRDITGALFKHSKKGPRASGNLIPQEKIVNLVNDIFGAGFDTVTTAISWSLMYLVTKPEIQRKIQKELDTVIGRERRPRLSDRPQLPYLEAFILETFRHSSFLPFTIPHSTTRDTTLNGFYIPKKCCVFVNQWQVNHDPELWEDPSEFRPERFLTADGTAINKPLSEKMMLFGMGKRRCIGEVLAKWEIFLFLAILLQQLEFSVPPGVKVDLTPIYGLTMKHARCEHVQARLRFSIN
Alpha-galactosidase A (Homo sapiens), sequence (P06280 whole entry, looked up): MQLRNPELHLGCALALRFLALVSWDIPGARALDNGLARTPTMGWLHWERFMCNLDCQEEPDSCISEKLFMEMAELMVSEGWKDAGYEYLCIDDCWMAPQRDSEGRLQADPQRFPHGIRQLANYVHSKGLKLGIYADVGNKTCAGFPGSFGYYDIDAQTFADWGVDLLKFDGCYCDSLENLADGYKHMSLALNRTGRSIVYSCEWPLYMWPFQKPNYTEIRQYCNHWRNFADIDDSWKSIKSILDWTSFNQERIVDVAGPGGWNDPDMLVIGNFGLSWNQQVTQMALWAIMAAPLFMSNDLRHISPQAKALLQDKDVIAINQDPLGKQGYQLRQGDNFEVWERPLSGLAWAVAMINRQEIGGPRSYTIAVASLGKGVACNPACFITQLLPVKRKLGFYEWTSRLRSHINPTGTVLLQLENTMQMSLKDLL
Guanine nucleotide-binding protein G(i) subunit alpha-1 (Homo sapiens), sequence (P63096 whole entry, looked up): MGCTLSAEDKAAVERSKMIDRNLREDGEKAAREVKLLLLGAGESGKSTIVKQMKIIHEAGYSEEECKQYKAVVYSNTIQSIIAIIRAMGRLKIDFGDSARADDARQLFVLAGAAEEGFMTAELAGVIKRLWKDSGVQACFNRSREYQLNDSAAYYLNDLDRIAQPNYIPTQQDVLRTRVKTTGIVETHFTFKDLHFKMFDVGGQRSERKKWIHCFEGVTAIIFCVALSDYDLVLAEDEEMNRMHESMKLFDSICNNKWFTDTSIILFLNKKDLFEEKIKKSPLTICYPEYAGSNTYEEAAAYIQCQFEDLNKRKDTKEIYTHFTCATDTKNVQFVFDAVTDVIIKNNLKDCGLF
Pyruvate kinase (Leishmania mexicana), sequence (Q27686 2-499 E452W): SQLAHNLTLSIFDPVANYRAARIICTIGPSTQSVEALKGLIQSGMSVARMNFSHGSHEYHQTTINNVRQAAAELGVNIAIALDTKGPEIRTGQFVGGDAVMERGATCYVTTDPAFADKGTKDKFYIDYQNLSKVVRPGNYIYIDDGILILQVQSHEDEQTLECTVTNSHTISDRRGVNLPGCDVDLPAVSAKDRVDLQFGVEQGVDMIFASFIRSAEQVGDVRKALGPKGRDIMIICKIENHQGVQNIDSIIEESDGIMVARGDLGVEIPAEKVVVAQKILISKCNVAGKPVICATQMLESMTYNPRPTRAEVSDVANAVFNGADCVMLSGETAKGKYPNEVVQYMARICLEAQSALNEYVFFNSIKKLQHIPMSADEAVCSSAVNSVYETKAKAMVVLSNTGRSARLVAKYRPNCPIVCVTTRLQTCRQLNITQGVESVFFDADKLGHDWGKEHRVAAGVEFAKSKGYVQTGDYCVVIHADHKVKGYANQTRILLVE
Pyruvate kinase PKM (Homo sapiens), sequence (P14618 whole entry, looked up): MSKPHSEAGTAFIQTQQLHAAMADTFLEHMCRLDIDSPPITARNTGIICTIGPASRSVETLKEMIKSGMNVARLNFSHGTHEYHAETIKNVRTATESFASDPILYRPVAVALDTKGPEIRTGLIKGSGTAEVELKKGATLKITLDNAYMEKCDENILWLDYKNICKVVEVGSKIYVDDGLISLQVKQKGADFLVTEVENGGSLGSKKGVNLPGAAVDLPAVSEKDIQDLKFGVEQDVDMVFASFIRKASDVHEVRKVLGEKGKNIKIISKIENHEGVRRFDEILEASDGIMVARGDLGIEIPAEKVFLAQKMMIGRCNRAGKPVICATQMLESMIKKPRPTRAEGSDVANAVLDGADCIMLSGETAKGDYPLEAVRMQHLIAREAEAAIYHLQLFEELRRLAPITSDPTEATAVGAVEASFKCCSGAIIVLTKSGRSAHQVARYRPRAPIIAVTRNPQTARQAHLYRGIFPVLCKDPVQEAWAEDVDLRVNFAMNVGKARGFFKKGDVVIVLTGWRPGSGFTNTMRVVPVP

As to `O=C(O)[C@@H]1C[C@H]2C[C@@H](CP(=O)(O)O)CC[C@H]2CN1`, in assay [1], the Potency is > 46 µM (inactive). For the same compound, in [2], the activity change, negative = inhibition was -1.59% (inactive). Besides, the max response in assay [2] (setting [21]) was -9.16%; in [2] (setting [22]), -11.2%. The Potency result in [3], in [4] and in assay [5] was “inactive” throughout.

`CC[N+](CC)(CCCNC1=CC(=O)C(NCCC[N+](CC)(CC)Cc2ccccc2)=CC1=O)Cc1ccccc1`: the Potency in [1] was > 46 µM (inactive). Besides, the activity change, negative = inhibition in assay [2] is 3.42% (inactive). The max response in assay [2] (setting [21]) is -5.38%; in assay [2] (setting [22]), -3.95%. Besides, the Potency entry in assay [3], in assay [4] and in [5] was “inactive” throughout.

Consider `CC(C)NC[C@H](O)c1ccc(N)c(C#N)c1`, for which the Potency in assay [1] and in assay [6] was > 46 µM (inactive) in each case. Moreover, in assay [7], the result was inactive. Also, the activity change, negative = inhibition in [2] is 11.2% (inactive). In addition, the values for the max response in assay [2] (setting [21]) and in [2] (setting [22]) were 17.3% and 26.1%, respectively. The Potency entry in assay [8], in assay [3], in assay [4] and in [5] was “inactive” throughout.

As for `O=C(O)[C@H]1[C@H]2CN[C@H](C(=O)O)[C@H]21`, the Potency in [9] was 31.6 µM (active); in [1] it was > 46 µM (inactive); in assay [6] it was > 46 µM (inactive). Moreover, the call in [7] was inactive. Moreover, the Potency result in assay [10], in assay [4] and in assay [5] was “inactive” throughout. Also, in assay [2], the activity change, negative = inhibition was -5.1% (inactive). In addition, the max response in [2] (setting [21]) is -11.8%; in assay [2] (setting [22]), -16.1%.

`Cc1o[nH]c(=O)c1C[C@H](N)C(=O)O`: the Potency result is “inactive and 31.6 µM (active)” in [9]; > 46 µM (inactive) in [1]; > 46 µM (inactive) in assay [6]. Moreover, the activity change, negative = inhibition in assay [11] was -2.02% (inactive); in assay [2], 5.07% (inactive) and 0.872% (inactive) and 1.49% (inactive). Also, the compound was called inactive in [12], in assay [7], in assay [13], in assay [15], in assay [16] and in assay [17]. Besides, the outcome in assay [18], in [19] and in assay [20] was inactive. Moreover, the Potency result in assay [10], in assay [14], in [4] and in assay [5] was “inactive” each time. Besides, the max response is 9.71% and 20.6% and -4.26% in assay [2] (setting [21]); 15.4% and 23.1% and -1.44% in assay [2] (setting [22]).

Take `C=C(C)[C@H]1CN[C@H](C(=O)O)[C@@H]1CC(=O)O`: the Potency entry in [9], in assay [10], in assay [14], in assay [4] and in assay [5] was “inactive” in each case. The Potency in [1] and in assay [6] was > 46 µM (inactive) throughout. The compound was called inactive in assay [7], in assay [13], in assay [15], in assay [16], in assay [17] and in [18]. The call in [19] and in assay [20] was inactive. Besides, the activity change, negative = inhibition in assay [2] was 2.85% (inactive). Besides, the results for the max response in assay [2] (setting [21]) and in assay [2] (setting [22]) were -5.55% and -4.1%, respectively.
